Results reported in PubChem BioAssay AID2284124 (EPA ToxCast).
Calls of active or inactive are those of the source. The calls were made as follows: active = hit-call score of the fitted dose curve at least 0.9, where 1 is the maximum; inactive = score below 0.9.

System: guinea pig Atrial Natriuretic Factor (ANF, Non-Selective), gene 100135578
Experiment: ERF_TW_GPCR_gANPA: Eurofins (ERF) Binding Assay for guinea pig Atrial Natriuretic Factor (ANF, Non-Selective)
Protocol: ERF_TW_GPCR_gANPA is a biochemical, single-readout assay that uses extracted gene-proteins in a cell-free assay. Measurements were taken 1 hour after chemical dosing in a 96-well plate. See Atrial Natriuretic Factor (ANF, Non-Selective) Guinea Pig Binding Assay, Panlabs.ERF_TW_GPCR_gANPA is an assay component calculated from the ERF_TW_GPCR_gANPA assay. It is designed to measure radioligand binding using a type of binding reporter as detected by scintillation counting with radiometry technology.Data from the assay component ERF_TW_GPCR_gANPA was analyzed at the assay endpoint, ERF_TW_GPCR_gANPA, in the positive analysis fitting direction relative to DMSO as the negative control and baseline of activity. Using a type of binding reporter, loss-of-signal activity can be used to understand changes in binding as they relate to gene ANPA. To generalize the intended target to other relatable targets, this assay endpoint is annotated to the gpcr intended target family, where the subfamily is guanylyl cyclase.
This assay measures binding of Atrial Natriuretic Peptide to sites associated with the ANF. Guinea pig striatal membranes are prepared in Tris-HCl buffer pH 7.4. A 24 ug aliquot of membrane is incubated with 16 pM Atrial Natriuretic Peptide for 60 minutes at 4C. Non-specific binding is estimated in the presence of 0.1 uM ANF.

SMILES | outcome
O=C(/C=C/c1ccc(O)cc1)CC(=O)/C=C/c1ccc(O)cc1 | inactive
